The record followed here is PubChem BioAssay AID1851 (National Center for Advancing Translational Sciences (NCATS), 2009).

Where “and” joins values, the source holds several entries; their conditions need not be identical. Equal entries are not always repeated. In all, about 16,000 compounds went through this assay and about 5,700 (36%) were called active. Not shown: some 24% with an inconclusive outcome. Some of the results follow. Values without a mark were called inactive. The call rests on the fitted dose curve; in most records, active means well fitted curve in the direction sought with a large enough effect; inconclusive means small, poorly fitted or top-dose-only effect, or effect the other way; inactive means no such curve, though single readings can be large or run the other way.
On the % scale 0 is the no-effect control and ±100 the full control effect.

This assay deals with Cytochrome P450 1A2 (Homo sapiens) (UniProt P05177). As to the kind of experiment: Cytochrome panel assay with activity outcomes. The note with it: recombinant CYP, pro-luciferin dealkylation, luminescence, p450-cyp1a2; series mostly up to 57.1 µM.
Cytochrome P450 1A2 (Homo sapiens), sequence (P05177 whole entry, looked up): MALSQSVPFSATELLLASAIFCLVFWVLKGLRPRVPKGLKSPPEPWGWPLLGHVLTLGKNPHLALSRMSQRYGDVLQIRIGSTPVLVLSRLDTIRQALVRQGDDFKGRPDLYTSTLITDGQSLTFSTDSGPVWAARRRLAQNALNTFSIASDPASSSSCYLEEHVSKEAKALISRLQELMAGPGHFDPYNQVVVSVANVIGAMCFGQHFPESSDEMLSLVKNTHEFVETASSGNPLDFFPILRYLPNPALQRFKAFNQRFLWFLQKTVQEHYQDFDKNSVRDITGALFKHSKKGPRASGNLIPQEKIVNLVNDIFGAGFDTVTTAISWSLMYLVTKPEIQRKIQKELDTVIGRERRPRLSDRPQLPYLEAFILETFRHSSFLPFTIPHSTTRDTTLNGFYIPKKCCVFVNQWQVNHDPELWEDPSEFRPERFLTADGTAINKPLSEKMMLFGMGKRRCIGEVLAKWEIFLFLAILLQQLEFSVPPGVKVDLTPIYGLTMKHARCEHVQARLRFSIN
The term AC50 denotes the concentration at which the activity in the assay is half-maximal. As to `COc1ccc(CNc2cc(-c3cccnc3)ncn2)c(OC)c1`, the half-maximal activity concentration (AC50) is 1.26 µM (active).
On the same count and under the same terms, the value for `Cc1cccc2cc(=O)[nH]c(C)c12` was 14.1 µM (active); that for `CNc1ccnc(-c2ccccc2CN(C)C)n1` was 12.6 µM (active).
As to `O=C1[C@@H]2[C@@H]3C=C[C@H]([C@@H]2C(=O)N1CN1CCSCC1)[C@@H]1[C@@H]2C(=O)N(CN4CCSCC4)C(=O)[C@@H]2[C@H]31`, the activity, negative = inhibition was -13.4% [at 11.4 µM].
As to `COCc1cc(=O)[nH]c2cc(NC(=O)C(F)(F)F)c(C)cc12`, the AC50 was 11.2 µM (active).
On the same count and under the same terms, under `N#CCCn1c(=O)c(-c2ccc(Cl)cc2)nc2cnc(N3CCOCC3)nc21` stands 15.8 µM (active).
For the compound `N#CC1=C(SCC(N)=O)NC2=C(C(=O)c3ccccc32)C1c1ccc(Cl)cc1` (configuration not stated), the AC50 is 0.631 µM (active).
The same measure, in the same setting: under `O=C(Nc1ccnc(-c2cccnc2)n1)c1cccc(Cl)c1Cl` stands 0.562 µM (active).
Turning to `COC(=O)[C@@H]1CC[C@H](C)[C@@H](c2ccc(C)cc2)N1C(=O)c1ccc(/C=N\OC[C@@H](O)COCc2ccco2)cc1`, the activity, negative = inhibition was -1.66% [at 11.4 µM].
For the compound `Cc1cccc(-c2noc(-c3cc4ccccc4oc3=O)n2)c1`, the concentration at half-maximal activity (AC50) was 3.16 µM (active).
Same read-out and setting: the value for `COc1ccc(-n2c(=O)c(CCc3ccccc3)nc3cnc(N4CCN(C)CC4)nc32)cc1` was “inactive”; that for `COc1ccc(NC(=O)N2CC[C@@]3(CCCN(C(=O)c4csnn4)C3)C2)cc1` was “inactive”.
Take `CC1=C(C(=O)O)N2C(=O)C(NC(=O)c3ccn(C)n3)C2SC1` (configuration not stated): the AC50 result is “inactive”.
Same read-out and setting: the value for `COCCn1c(=O)c(-c2cccs2)nc2cncnc21` was 3.16 µM (active).
Take `CCCc1cc2c(cc1NC(=O)c1ccccc1Cl)OCO2`: the AC50 was 2.51 µM (active).
Still for that read-out and setting: under `O=C(Nc1ccccc1N1CCN(C(=O)c2ccccc2)CC1)c1cc(Br)ccc1Cl` stands “inactive”; under `COC(=O)N1CCC2(CC1)CN(C(=O)Nc1cccc(F)c1)C2`, “inactive”.
Same read-out and setting: under `C=CCNCCCCOc1c(Cl)cc(C)cc1Br` stands 0.2 µM (active).
As for `CCc1ccc(NC(=S)N2CCN(c3cccc(C(F)(F)F)c3)CC2)cc1`, the AC50 entry is “inactive”.
Still for that read-out and setting: the value for `CCc1ccccc1NC(=S)NCc1ccc2c(c1)OCO2` was 5.62 µM (active).
With `CC(=O)Nc1ccc2nc(C3CCCCC3)[nH]c2c1`, the AC50 entry is “inactive”.
Still for that read-out and setting: under `Cc1nc2ccccn2c1/C(O)=C1\C(=O)C(=O)N(CCN2CCOCC2)C1c1cccnc1` (configuration not stated) stands “inactive”.
Regarding `O=C(Nc1cccc(F)c1)N1CCC2(CC1)CCN(C(=O)c1cnccn1)CC2`, the AC50 result was “inactive”.
Turning to `O=C(c1cc2sccc2n1Cc1ccccc1)N1CCN(c2nc3ccccc3s2)CC1`, the AC50 result was “inactive”.
`CCOc1ccc(-n2c(SCC(=O)Nc3ccccc3C)n[nH]c2=O)cc1`: the AC50 result was “inactive”.
Still for that read-out and setting: the value for `COCCCNC(=O)/C=C/c1ccc(Cl)cc1` was 7.08 µM (active); that for `COc1ccccc1NC(=O)CN1CCN(c2ccccc2F)CC1` was 25.1 µM (active); that for `CCN(CC)c1ccc(NC(=O)c2cccnc2)c(C)c1` was “inactive”.
With `CC(C)(C)N1C(=O)[C@H]2[C@@H]3[C@H](O)[C@H](O)CC(=O)[C@H]3CC[C@H]2C1=O`, the activity, negative = inhibition was -8.79% [at 11.4 µM] and -4.69% [at 11.4 µM].
In the case of `CN(C)c1ncc2nc(-c3ccc(F)cc3)c(=O)n(Cc3ccc(F)cc3)c2n1`, the AC50 entry was “inactive”.
Still for that read-out and setting: under `COc1cccc(NC(=S)NNC(=O)C(C)n2nc(C)c([N+](=O)[O-])c2C)c1` (configuration not stated) stands “inactive”; under `Cc1cc(C)n(-c2nc(NCC(C)O)c3c4c(sc3n2)COC(C)(C)C4)n1` (configuration not stated), 8.91 µM (active).
`CCCCCCCCCCCCCCCCCCNC(=O)OC[C@@H](COP(=O)([O-])OCC[n+]1ccsc1)OC`: the AC50 result was “inactive”.
Still for that read-out and setting: under `Cn1cccc1C(=O)N1CCC2(CCCN(c3ccc(-c4ccccc4)cc3)C2)CC1` stands 15.8 µM (active); under `O=C(c1csnn1)N1CCC[C@@]2(CCN(c3ccccn3)C2)C1`, “inactive”.
The same measure, in the same setting: under `O=c1[nH]c2cc(Br)cnc2nc1/C=C(\O)c1ccc(F)cc1` stands 0.398 µM (active); under `CN1CCCN(C2C3CC4CC(C3)CC2C4)CC1` (configuration not stated), “inactive”.
For the compound `Cc1ccc(NC(=O)c2cc(Cl)nc3ccccc23)cc1`, the AC50 is 2 µM (active).
As for `CC(=O)Nc1ccc(NCN2C(=O)C3C4CCC(C4)C3C2=O)cc1` (configuration not stated), the AC50 result is “inactive”.
Same read-out and setting: under `CC(C)(C)NC(=O)CSc1nnc(Cc2ccc3c(c2)OCO3)n1C1CCCCC1` stands “inactive”.
For the compound `O=C(NCc1cn(-c2ccccc2)nc1-c1ccccc1)c1cc([N+](=O)[O-])cc([N+](=O)[O-])c1`, the AC50 entry is “inactive”.
As for `Cc1nn(Cc2ccc(Cl)cc2)c(C)c1NC(=O)Cn1nc([N+](=O)[O-])c(Cl)c1C`, the AC50 result is “inactive”.
Still for that read-out and setting: under `C=CCOc1ccc2cccc(/C=N/NC(=O)c3cc4cc([N+](=O)[O-])ccc4s3)c2c1` stands 2.24 µM (active); under `CN(C)C(=O)Oc1cccc([N+](C)(C)C)c1`, “inactive”; under `CC1(C)OC(=O)C(=CNc2cccc(O)c2)C(=O)O1`, 12.6 µM (active).
On the same count and under the same terms, the value for `COc1ccc(C2=CSC(/N=C/c3ccc(F)cc3)=NN2)cc1` was 2.82 µM (active); that for `Cc1ccc(NC(=O)CN2C(=O)N/C(=C/c3ccc(C)o3)C2=O)cc1` was “inactive”; that for `COc1ccc(C(=O)n2c(SC)nc3cc4c(cc32)OCCO4)cc1` was 3.16 µM (active).
Same read-out and setting: under `Cn1cc(-c2nc3cnc(N4CCNCC4)nc3n(C3CC3)c2=O)c2ccccc21` stands 12.6 µM (active); under `COC(=O)c1ccc(Cl)c(NC(=O)c2ccc(-c3ccccc3)cc2)c1`, “inactive”; under `COc1ccccc1CNc1ncnc2ccc(-c3ccc(N(C)C)cc3)cc12`, 0.794 µM (active).
Take `O=C(c1cccs1)n1nc(-c2ccc(Cl)cc2)nc1NCc1ccco1`: the AC50 is 0.316 µM (active).
